# Hits are enriched below; roughly 3.2% of the tested compounds scored in any of these assays.
# Tau fluor counter: counter-screen for tau fibril formation inhibitors; tau K18 P301L Alexa594 fluorescence, heparin fibrillization; AID 1463; hit rate 0.93% among 280,000; Potency, µM (highest dose often 57.7 µM), without a hit: top-dose activity change, negative = decrease; further: nearly all actives have a fitted effect of over 55% in size
#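 Human K18 P301L tau (15 uM unlabeled plus 0.24 uM Alexa 594-labeled, final) in 100 mM sodium acetate pH 7 was mixed with compound and 20 uM heparin and incubated 6 hr at 37 C.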
# RGS12 GoLoco inh: inhibitors of human Gai1-RGS12 GoLoco interaction (red fluorophore); P63096; Gai1:RGS12 GoLoco peptide FP, rhodamine, 10 min; Potency, µM (series often up to 61.6 µM), for the others: at the highest dose activity, negative = inhibition, most hits filed as inhibitors; hit rate 0.44% among 230,000; AID 880; active means well fitted inhibition curve with a large enough effect, not every such curve was filed as active; inactive means no such curve, though single readings can be large or run the other way; further: nearly all actives have a fitted effect of over 30% in size
# Target sequence (P63096 whole entry, looked up): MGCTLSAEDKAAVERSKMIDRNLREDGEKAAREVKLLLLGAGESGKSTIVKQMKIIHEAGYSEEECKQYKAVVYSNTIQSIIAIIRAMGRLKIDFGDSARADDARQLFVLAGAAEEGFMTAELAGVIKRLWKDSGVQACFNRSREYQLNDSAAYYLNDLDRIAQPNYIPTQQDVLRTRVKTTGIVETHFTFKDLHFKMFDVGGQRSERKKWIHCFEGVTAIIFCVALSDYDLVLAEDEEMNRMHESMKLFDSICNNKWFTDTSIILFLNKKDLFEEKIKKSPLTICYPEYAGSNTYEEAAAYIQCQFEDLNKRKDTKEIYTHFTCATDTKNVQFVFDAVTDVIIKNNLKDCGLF
# Tau fibril FP: blocks human tau fibril formation measured by polarization; hit rate 0.39% among 280,000; Potency, µM (highest dose often 57.7 µM), inactives show top-dose activity, negative = inhibition, usual class: inhibitors; K18 P301L tau heparin fibrillization, Alexa594 FP, 6 h; AID 1468; P10636; further: nearly all actives have a fitted effect of over 55% in size
# Target sequence (P10636 561-689 P618L limits assumed): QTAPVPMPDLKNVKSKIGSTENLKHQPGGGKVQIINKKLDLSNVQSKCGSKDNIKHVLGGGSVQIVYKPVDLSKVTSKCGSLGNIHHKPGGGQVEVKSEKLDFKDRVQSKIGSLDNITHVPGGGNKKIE
#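 Read-out: fluorescence polarization of Alexa 594-labeled tau (0.24 uM), 555 nm excitation, 632 nm emission. Mixtures held 15 uM unlabeled K18 P301L, compound and 20 uM heparin, pH 7 acetate buffer, incubated 6 hr at 37 C.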
# TRb SRC2 PPI: disrupts binding of human TR beta to SRC2; P10828; TRbeta-SRC2 peptide binding, fluorescence polarization; receptor liganded with 1 µM T3; Potency, µM (top dose mostly 106 µM), for inactives: top-dose activity change, negative = inhibition, hits mostly inhibitors; hit rate 0.065% among 280,000;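 further: plate controls were bound peptide for no effect and peptide without receptor for full effect; nearly all actives have a fitted effect of over 50% in size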
#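 Polarization signal, normalized between peptide-alone and full complex controls, measured compound effects on T3-liganded human TRb LBD (0.6 uM) binding 20 nM Texas Red SRC2 peptide after 5 hr.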
# Tau ThT inhib: blocks human tau fibril formation measured by thioflavin T; AID 1460; P10636; hit rate 2.1% among 270,000; recombinant tau K18 P301L (four-repeat tau fragment), heparin-induced fibrillization, ThT fluorescence; Potency, µM (series often up to 57.4 µM), inactives show at the highest dose activity, negative = inhibition, usual class: inhibitors; further: nearly all actives have a fitted effect of over 55% in size
#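 K18 P301L tau (15 uM + 0.24 uM Alexa 594-tagged), heparin 20 uM, NaOAc pH 7, 6 h 37 C; ThT 30 uM, 1 h RT, ex 450/em 510 nm.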
# TR SRC2 fluor cs: alters Texas Red total fluorescence, flagging assay interference; hit rate 0.29% among 280,000; Potency, µM (top dose mostly 106 µM), inactives show at the top dose fluorescence change, negative = quenching; TRb/SRC2 Texas Red total fluorescence interference; active means well fitted curve in either direction with a large enough effect; inconclusive means small, poorly fitted or top-dose-only effect
#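 Human TRb ligand-binding domain at 0.6 uM with 20 nM Texas Red SRC2 peptide in Tris buffer containing 1 uM T3 and 5% DMSO, incubated with compound 5 h at ambient temperature. Total fluorescence (555/632 nm) calculated as parallel + 2 × perpendicular.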
# * = called active by the depositor; ? = inconclusive; . = no result shown; [ ] = dose if it differs, or a comment. Unless noted, the call rests on the fitted dose curve; in most records, active means well fitted curve in the direction sought with a large enough effect; inconclusive means small, poorly fitted or top-dose-only effect, or another doubt; inactive means no such curve, though single readings can be large; an effect the other way counts as inactive or inconclusive. Unless noted, on the % scale 0 is the no-effect control and ±100 the full control effect; potency means the concentration at half of the fitted maximal effect.
SMILES,Tau fluor counter,RGS12 GoLoco inh,Tau fibril FP,TRb SRC2 PPI,Tau ThT inhib,TR SRC2 fluor cs
Cc1nn(-c2ccc(Cl)cc2)c(=O)c2ccccc12,2%,-13%,-2%,2%,4%,0%
Cc1nnsc1C(=O)N/N=C/c1ccccc1,5%,4%,0%,6%,3%,-23%
CC(C)c1ccc(CNc2nc(-c3ccco3)nn2C(=O)c2ccc([N+](=O)[O-])cc2)cc1,16µM*[quencher],.,1%,-4%,?,-7%
Cc1c(C(=O)Nc2ccncc2)sc2nc(-c3ccccc3)cn12,-5%,18%,-2%,-1%,-13%,-4%
Cn1c(N)c(C(=O)COC(=O)c2cc(-c3ccco3)nc3ccccc23)c(=O)n(Cc2ccccc2)c1=O,?,24%,?,6%,13µM*,-3%
N#Cc1cccc(-n2nnnc2-c2ccccn2)c1,14µM*[quencher],.,-2%,5%,6.3µM*,-12%
O=C(N/N=C/c1c(O)ccc2ccccc12)c1cccc(C(F)(F)F)c1,8.9µM*[quencher],30%,?,-5%,?,-6%
[O-][n+]1ccccc1SSc1cccc[n+]1[O-],.,-5%,.,8%,.,0%
O=C1COc2ccc(-c3cc(-c4ccccc4)c4c(n3)-c3ccccc3OC4)cc2N1,-14%,.,-9%,6%,7%,3%
COc1ccc(C2=Nn3c(nnc3-c3ccc(OC)c(OC)c3)SC2)c(OC)c1,.,.,.,-1%,.,-2%
CC1CCc2c(sc3nc(-c4cc5ccccc5oc4=O)nc(Cl)c23)C1 (stereo unspecified),-14%,.,8%,-29%[53 µM],?,32µM*[quencher]
O=C1C2=C(Nc3cc([N+](=O)[O-])ccc3N2)O[C@@H]1c1ccc([C@H]2OC3=C(Nc4ccc([N+](=O)[O-])cc4N3)C2=O)cc1,.,4%[14.2 µM],.,.,.,.
CCCC[C@@H]1CCCO[C@@](C(=O)NCc2ccccc2)(C(F)(F)F)C1,.,.,.,1%,.,-1%
O=C(O)c1cccc(Cn2c(Cl)c(/C=N/NC(=O)c3cc4ccccc4cc3O)sc2=O)c1,?,10%,?,15%,20µM*,-6%
CC(C)N(Cc1ccccc1)C(=O)c1nc(-c2ccc(Cl)cc2)n2c1CCCCC2,2%,.,-7%,-12%,-2%,14µM*[quencher]
Cc1cc(C)c(C)c(C(=O)c2ccccc2C(=O)O)c1C,6%,11%,-2%,-4%,-1%,-4%
CC(C)S(=O)(=O)c1csc(NC(=O)Nc2cc(Cl)ccc2Cl)c1Cl,?,1%,22µM*,-1%,2%,-4%
Cc1cc(C)n(-c2cc(C(C)(C)C)nc3c(-c4ccccc4)cnn23)n1,-11%,-6%,5%,-2%,-8%,4%
O=C(O)CC[C@@H](C(=O)O)N1C(=O)[C@@H]2[C@@H]3CC[C@H](C3)[C@@H]2C1=O,.,2%[14.2 µM],.,.,.,.
CCn1c(C)cc(=S)c2ccccc21,-29%,14%,?,-2%,20µM*,1%
CCn1c(C)nc2cc(C(=O)N/N=C/c3ccc(O)c(O)c3O)ccc21,?,2%,7.9µM*,-6%,3.2µM*,?
NC(N)=NCCC[C@H](N)C(=O)N1CCC[C@H]1C(=O)N1CCC[C@H]1C(=O)NCC(=O)N[C@@H](Cc1ccccc1)C(=O)N[C@@H](CO)C(=O)N1CCC[C@H]1C(=O)N[C@@H](Cc1ccccc1)C(=O)O,.,.,.,11%,.,-1%
CCn1c(O)c(/C=N/N=C2CCCC2)c2ccc(C3=NNC(=O)CC3)cc21,-14%,26%,-11%,4%,?,-4%
Nc1c(N2CCOCC2)cc(Cl)c2nonc12,-25%,-5%,?,?,16µM*,-1%
CN1CCSc2ccc(C(=O)Nc3cccc(F)c3)cc21,22µM*[quencher],-4%,?,9%,?,-2%
SMILES,Tau fluor counter,RGS12 GoLoco inh,Tau fibril FP,TRb SRC2 PPI,Tau ThT inhib,TR SRC2 fluor cs
O=C(Nc1ccc(N2CCOCC2)c(Cl)c1)c1ccc2c(c1)OCCO2,18%[2.34 µM],4%,12%[2.34 µM],2%,4%,-5%
Cc1cccc(N2CCC(N3CCN(C4CCCCC4)C(CCO)C3)CC2)c1C (stereo unspecified),-39%,11%,-57%,-5%,10µM*,-15%
CCN1/C(=C\C(=S)Nc2ccccc2)Sc2ccccc21,?,35%,?,3%,7.9µM*,0%
NC(=O)[C@H]1CCCN1C(=O)[C@H](Cc1cnc[nH]1)NC(=O)[C@@H]1CCC(=O)N1,.,.,.,3%,.,?
O=C1c2ccccc2CC[C@H]1CNCCc1ccc(O)cc1,5%,1%,13%,2%,?,0%
Cc1cc(O)ccc1Nc1nc(-c2cccs2)cs1,25µM*[quencher],13%,4%,-5%,14µM*,3%
Cc1noc(C)c1-c1ccc2ncnc(NCc3ccccc3Cl)c2c1,.,.,.,-5%,.,1%
Cn1cccc1/C=C(/C#N)C(N)=S,-5%,-1%,3%,2%,?,-2%
COC1C(OC(=O)/C=C/C=C/C=C/C=C/C(=O)O)CCC2(CO2)C1C1(C)OC1CC=C(C)C (stereo unspecified),.,6%,.,1%,.,-3%
CCCN(CCC)C(=O)C1CCCN(S(=O)(=O)c2cc(Br)cc3c2N(C(=O)CC)CC3)C1 (stereo unspecified),-9%,.,-1%,1%,-12%,-30%
O=C(/C=C/c1ccc(Br)cc1)NC(=S)NNC(=O)c1ccco1,-29%,5%,1%,-6%,16µM*,-1%
CSC(SC)=C(C#N)C(=O)c1ccccc1,-19%,-5%,14µM*,-8%,20µM*,-3%
COc1ccc(-c2nc(N/N=C(\C)c3ccc(O)cc3)c3ccccc3n2)cc1,20µM*[quencher],4%,6%,6%,?,-1%
